Measurements reported in PubChem BioAssay (NCI).
About 83,000 compounds went through this panel and 20% of them were active in at least one assay; those are over-represented in the sample as a whole.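 Assay: single dose, 48 h. Readout: percent growth (0 = no net growth; negative = cell death). Active: <10.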 Activity calls are given as the source filed them.

The compounds below were run on HS 578T breast (assay: NCI-60 one-dose screen, 48 h (100 = growth as untreated, 0 = no growth, -100 = all killed)). Conditions: 10 µM unless noted.
Description: Growth inhibition of the HS 578T human tumor cell line is measured as a screen for anti-cancer activity. Cells are grown in 96 well plates and exposed to the test compound for 48 hours. Compounds are tested at a single concentration, which is 10^-5 M for most compounds. The reported endpoint is percent growth (GI% or GIPRCNT), where numbers from 0 - 100% represent growth inhibition, and numbers from -100% - 0 represent cell death. For example, a value of 40 represents 60% growth inhibition. A value of 0 means no net growth occurred over the course of the experiment. A value of -40 indicates 40% of cells at the beginning of the experiment died by the end of the experiment. A value of -100 means all cells are dead at the end of the experiment.
NCI-60 Human Tumor Cell Lines Screen was performed using the standard one-dose NCI protocol, which is described in more detail at https://dtp.cancer.gov/discovery_development/nci-60/default.htm.
Compounds with GIPRCNT values below 10 were considered active. Activity score was based on GIPRCNT using the following formula: […]
Score is 0 for GIPRCNT values of 100 or above, 50 for GIPRCNT values of 0, and 100 for GIPRCNT values of -100.
In the case of `COc1ccc(/C=C/C(=O)c2c(C)nc3ccccc3c2/C=C/c2ccccc2)c(OC)c1`, the growth is reported as 82.3% (inactive).
For `COc1ccc(-c2cn[nH]c2-c2ccc(OC)c(O)c2)cc1`, the growth was 75.9% (inactive).
With `C=C[C@@H]1CCC/C=C/[C@@H]2C[C@H](O)C[C@H]2[C@H](O)/C=C/C(=O)O1` the growth was 31.3% (inactive).
In the case of `Cc1ccc(NCCNCC(O)CO)c2c(=O)c3ccccc3sc12` (stereo not given), the growth is reported as 33.1% (inactive).
`COc1ccc(CCN2C(=O)/C(=C/c3ccc(C4Oc5ccccc5C5CC(c6cccc(OC)c6)=NN54)cc3)SC2=S)cc1` (stereo not given) was tested, and the growth was 101% (inactive).
For `O=C(/C=C/c1ccccc1)c1ccc(Nc2nc(NCCO)nc(Nc3ccc(Cl)cc3)n2)cc1`, the growth was 93.1% (inactive).
`O=C(Nc1ccc(I)cc1F)c1cc(Cl)ccc1O` was tested, and the growth was 5.53% (active).
In the case of `N#CC(C#N)=Cc1c(-c2ccccc2)[nH]c2ccccc12`, the growth is reported as -1.19% (active).
In the case of `COc1ccc(-c2c(-c3ccc(OC)c(O)c3)cnc3ncnn23)cc1`, the growth is reported as 104% (inactive).
For `c1ccc(CNc2nc(Nc3ccccc3)nc3ccccc23)cc1`, the growth was 44.4% (inactive).
With `O=c1oc2ccc(Br)cc2c(=O)n1-c1ccc(Br)cc1F` the growth was -5.29% (active).
With `CCN1C(=O)N(CC)C2C1NN=c1s/c(=C3\C(=O)N(C(C)C)c4ccccc43)c(=O)n12` (stereo not given) the growth was 36.7% (inactive).
With `COc1ccccc1N1CCN(C(CNS(=O)(=O)c2ccc(Cl)cc2)c2cccnc2)CC1` (stereo not given) the growth was 88.3% (inactive).
With `CCN1CCN(C(=S)SCC(=O)Nc2nc3ccc(C)cc3s2)CC1` the growth was 112% (inactive).
For `COc1ccccc1CNC(=O)C1c2ccccc2C(=O)N(CC(C)C)C1c1cccs1` (stereo not given), the growth was 68.8% (inactive).
In the case of `CCOC(=O)C1=C(C)c2ccc(OC)c(OC)c2C1`, the growth is reported as 120% (inactive).
In the case of `O=C1/C(=C\c2ccc[nH]2)c2ccccc2N1c1ccccc1`, the growth is reported as 92.3% (inactive).
In the case of `Cc1ccccc1CNC(=O)C1CN(c2ccc(Cl)cc2)N(c2ccc(Cl)cc2)C1=O` (stereo not given), the growth is reported as 85.5% (inactive).
For `O=c1oc2ccc(I)cc2c(=O)n1-c1ccc(Cl)cc1F`, the growth was 5.48% (active).
In the case of `O=C1/C=C/[C@@H](O)[C@@H]2C[C@@H](O)C[C@H]2/C=C/CCCCO1`, the growth is reported as 23.3% (inactive).
`O=c1c2cc(F)ccc2sc2c(Nc3ccncc3)nc3ccccc3c12` was tested, and the growth was 75.3% (inactive).
`COc1cc(OC)cc(N2C(=O)N(Cc3ccc(C(C)(C)C)cc3)c3ccccc3S2(=O)=O)c1` was tested, and the growth was 90.9% (inactive).
`O=C(Nc1ccc(I)cc1F)c1cc(Br)ccc1O` was tested, and the growth was -3.47% (active).
In the case of `COc1cc(C=C2C(=O)N(C)C(=O)N(C)C2=O)cc(CN2CCCCC2)c1O`, the growth is reported as 96% (inactive).
`Clc1ncccc1Nc1ccc2nnc(-c3ccncc3)n2n1` was tested, and the growth was 102% (inactive).
With `COC(=O)[C@@H]1CCCN1C(=O)[C@H]1CCCN1C(=O)[C@@H](Cc1c[nH]c2ccccc12)NC(=S)Nc1cc(C(F)(F)F)cc(C(F)(F)F)c1` the growth was 11.6% (inactive).
With `CNCCNc1nc2ccccc2c2c(=O)c3cccc(C)c3sc12` the growth was 61.6% (inactive).
For `NS(=O)(=O)c1ccc(CCN=C=S)cc1`, the growth was 39.7% (inactive).
In the case of `Cn1c(/C=C(\C#N)c2cccc(C(F)(F)F)c2)nc2c(N3CCOCC3)nc(Cl)nc21`, the growth is reported as -12% (active).
`CCOC(=O)c1ccc2[nH]c(-c3ccccc3)cc(=O)c2c1` was tested, and the growth was 104% (inactive).
For `O=c1cc(-c2ccccc2)oc2cc(OCc3cn(Cc4ccc(F)cc4)nn3)cc(OCc3cn(Cc4ccc(F)cc4)nn3)c12`, the growth was 20.9% (inactive).
For `Oc1c(C(Nc2ccccn2)c2cccc(Oc3ccccc3)c2)ccc2cccnc12` (stereo not given), the growth was -47.6% (active).
With `CCCCc1c(CCC)c(=N)c2ccccc2n1C` the growth was 122% (inactive).
`COc1ccc(C2C3=C(COC3=O)N(CCO)c3cc4c(cc32)CCC4)cc1` (stereo not given) was tested, and the growth was 69.7% (inactive).
`COc1ccc(-c2nnc(COc3ccc(C(=O)/C=C/c4ccco4)cc3)o2)cc1` was tested, and the growth was 92.6% (inactive).
`C1CCN(c2nc(N3CCCCC3)nc(N3CCOCC3)n2)CC1` was tested, and the growth was 112% (inactive).
For `COC(=O)c1ccc(NC(=O)CSc2nc3ccccc3c(=O)n2-c2ccccc2)cc1`, the growth was 101% (inactive).
In the case of `O=S1(=O)N(Cc2ccccc2)[C@@H](Cc2ccccc2)[C@H](O)[C@H](O)[C@H](Cc2ccccc2)N1Cc1ccccc1`, the growth is reported as 19.7% (inactive).
`Cc1ccc(C)c(-c2csc(Nc3ccc(C)c(C)c3)n2)c1` was tested, and the growth was 57.9% (inactive).
For `O=c1oc2ccc(Br)cc2c(=O)n1-c1ccc(I)cc1F`, the growth was 0.536% (active).
